# Experimental data taken from PubChem BioAssay (NCATS).
# Inconclusive results are not listed. Entries that show only a call come without a potency. Calls of active or inactive are those of the source. The call rests on the fitted dose curve; in most records, active means well fitted cell-killing curve with a large enough effect; inconclusive means small, poorly fitted or top-dose-only effect; inactive means no such curve, though single readings can be large or run the other way.
# Test: qHTS of pediatric cancer cell lines to identify multiple opportunities for drug repurposing: Primary screen for SJ-GBM2 cells (AID 1347091)
# Conditions: SJ-GBM2 viability, CellTiter-Glo luminescence, 48 h; series mostly up to 46 µM
# Source text: Drug repurposing or repositioning has been offered as a strategy for drug development in oncology programs. This approach has special potential for childhood cancers and other rare or orphan diseases, where the expected return on new drug development has been a disincentive to pharmaceuticals.
# In this project we exploit the poly-pharmacology of drugs to discover new indications via phenotypic screening of a panel of 19 well-characterized cell lines derived from solid tumors seen in children and adolescents. The goal is to identify approved drugs with previously unrecognized anticancer properties that has the potential to reveal new mechanisms and biological processes involved in carcinogenesis or drug resistance. We employed a titration-based paradigm (quantitative high-throughput screening or qHTS), where all compounds were tested at multiple concentrations for their effect on cell viability. Concentration-response curves (CRCs) were derived directly from the primary screen, and both potency and efficacy values were used to identify compounds with robust bioactivity profiles. We screened the NIH Chemical Genomics Center (NCGC) Pharmaceutical Collection (NPC) and Mechanism Interrogation Plate (MIPE) small molecule collections of approved and investigational compounds against these cell lines; and measured metabolically active cells after 48 hours of compound treatment as a proxy for cell viability.
# Assay Submitter: Nathalia J. Martinez, National Center for Advancing Translational Sciences, National Institutes of Health, Rockville, MD, USA; email: natalia.martinez@nih.gov
# [1] Shen, M et al. Quantitative high-throughput phenotypic screening of pediatric cancer cell lines identifies multiple opportunities for drug repurposing. Oncotarget 2017 Dec 19;9(4):4758-4772. PMID 29435139.
# The cells were obtained from University of North Carolina (UNC), Pediatric Preclinical Testing Program (PPT), and Coriell Institute (CI).
# qHTS cell viability assay:
# Cells were assayed in growth media at a density of 500-1,000 cells/well. Five microliters of cells were dispensed into 1,536-well, white, solid-bottom, TC-treated plates (Greiner Bio One) using a multidrop dispenser and incubated at 37 degrees C, 5% CO2, under a humidified atmosphere for 5 hours. Twenty-three nanoliters of compounds and controls (neutral control DMSO or positive control bortezomib at final concentration of 2.3 µM) were subsequently transferred by Kalypsys pintool. For primary screens, the MIPE collection was tested at 11-point dilutions (final concentrations range from 0.78 nM to 46 µM) and the NPC collection at 8-point dilutions (final concentrations range from 0.59 nM to 46 µM). Compounds tested in follow-up screens were assayed at 11-point dilutions. Cells were incubated for 48 hours, followed by addition of 3 uL of CellTiter-Glo (Promega). After a 15 min incubation at room temperature, samples were analyzed for luminescence intensity using a ViewLux High-throughput CCD imager equipped with clear filters.
# Potency means the concentration at half of the fitted maximal effect.
row,SMILES,Potency
1,Cc1ccc(NC(=O)c2cccc(N(C)C)c2)cc1NC(=O)c1ccc(O)cc1,inactive
2,O=C1C(CCC(O)c2ccc(F)cc2)C(c2ccc(O)cc2)N1c1ccc(F)cc1 (stereo not given),inactive
3,Cc1ccc(C(=O)N(CCCN)[C@@H](c2nc3cc(Cl)ccc3c(=O)n2Cc2ccccc2)C(C)C)cc1,0.001 µM (active)
4,CN(C)c1nc(Cc2ccc(NC(=O)c3ccc(C(F)(F)F)cc3)cc2)nc(N(C)C)c1CC(=O)O,inactive
5,C=CC[N+]1([C@H]2C[C@H]3[C@@H]4CC[C@H]5C[C@H](O)[C@@H](N6CCOCC6)C[C@]5(C)[C@@H]4CC[C@]3(C)[C@H]2OC(C)=O)CCCC1,inactive
6,CCOC(=O)[C@@H](N)CCC(=O)N[C@@H](CSCc1ccccc1)C(=O)N[C@@H](C(=O)OCC)c1ccccc1,inactive
7,C[C@@]1(c2cc(-c3cncnc3)c(F)cc2F)CCSC(N)=N1,4.69 µM (active)
8,C[C@@]1(C(=O)Nc2ccc(F)nc2)CCCN1c1nc(Nc2cc(C3CC3)[nH]n2)c2cccn2n1,0.187 µM (active)
9,CN1[C@H]2CC[C@H]1CC(OC(=O)c1c[nH]c3ccccc13)C2 (stereo not given in full),inactive
10,CO[C@H]1/C=C\O[C@@]2(C)Oc3c(C)c(O)c4c(O)c(c5c(nc6cc(C)ccn65)c4c3C2=O)NC(=O)C(C)=CC=C[C@H](C)[C@H](O)[C@@H](C)[C@@H](O)[C@@H](C)[C@H](OC(C)=O)[C@H]1C,inactive
11,COc1c(C)cnc(Cn2cnc3c(Cl)nc(N)nc32)c1C,0.296 µM (active)
12,Cc1ccc(S(=O)(=O)Nc2nc3ccccc3nc2Nc2ccc3nsnc3c2)cc1,0.0575 µM (active)
13,Cc1cc(OCCCS(C)(=O)=O)cc(C)c1-c1cccc(COc2ccc3c(c2)OC[C@H]3CC(=O)O)c1,26.4 µM (active)
14,Oc1cc(O)cc(C=Cc2ccc(O)c(O)c2)c1,inactive
15,COc1cc2nccc(Oc3ccc(NC(=O)Nc4cc(C)on4)c(Cl)c3)c2cc1OC,14.8 µM (active)
16,CCN1C[C@H](C)n2c(c(O)c3c(=O)n(Cc4ccc(F)c(Cl)c4)nc(C(=O)NC)c32)C1=O,inactive
17,O=c1[nH]nc(OCCCc2ccc(Cl)cc2)c(NCc2cccnc2)c1Br,23.5 µM (active)
18,COc1cc(C=CC(=O)O)ccc1O,inactive
19,CC(=O)OCC(=O)[C@@]12OC(C)(C)O[C@H]1C[C@H]1[C@@H]3C[C@H](F)C4=CC(=O)C=C[C@]4(C)[C@@]3(F)[C@@H](O)C[C@@]12C,inactive
20,Cc1nc(NC(=O)N2CCC[C@@H]2C(N)=O)sc1-c1csc(C(C)(C)C)n1,4.18 µM (active)

row,SMILES,Potency
1,CC(C)C[C@H](NC(=O)c1cc2ccccc2s1)C(=O)N1CCN(C(=O)[C@H](CO)NS(=O)(=O)c2ccc(Cl)cc2Cl)CC1,18.7 µM (active)
2,CN(C)CCCNC(=O)c1ccc(-c2cc(O)c3ncccc3c2)cc1,inactive
3,CCN1CCC(n2cc(CNc3cc(Cl)c4ncc(C#N)c(Nc5ccc(F)c(Cl)c5)c4c3)nn2)CC1,18.7 µM (active)
4,CCNC(=O)[C@H]1O[C@@H](n2cnc3c(N)nc(NCCc4ccc(CCC(=O)O)cc4)nc32)[C@H](O)[C@H]1O,inactive
5,CN(C)CCOc1ccc(-c2nc(-c3ccc4c(c3)CCC4=NO)c(-c3ccncc3)[nH]2)cc1,23.5 µM (active)
6,CCCCCOC(=O)Nc1nc(=O)n([C@@H]2O[C@H](C)[C@@H](O)C2O)cc1F (stereo not given in full),inactive
7,CN1CCc2c(n(Cc3ccc(C(=O)NO)cc3)c3ccccc23)C1,16.6 µM (active)
8,COC(=O)Nc1ccc(-c2nc(N3CCOCC3)c3cnn(C4CCN(C(=O)OC)CC4)c3n2)cc1,4.69 µM (active)
9,Cc1cnc(Nc2cccc(CN3CCOCC3)c2)nc1Nc1cccc(S(=O)(=O)NC(C)(C)C)c1,4.18 µM (active)
10,NC[C@H]1O[C@H](O[C@@H]2[C@@H](O)[C@@H](O[C@H]3O[C@H](CO)[C@@H](O)[C@H](N)[C@@H]3O)[C@H](N)C[C@@H]2N)[C@H](O)[C@@H](O)[C@H]1O,inactive
11,COc1cc2nccc(Oc3ccc(NC(=O)Nc4ccc(F)cc4F)c(F)c3)c2cc1OC,2.96 µM (active)
12,N[C@@H](CC(=O)N1CCn2c(nnc2C(F)(F)F)C1)Cc1cc(F)c(F)cc1F,inactive
13,NC(=O)c1ncn([C@@H]2O[C@H](CO)[C@@H](O)[C@@H]2O)n1,inactive
14,CCCCCCCCCCCCCCCC(=O)O[C@H]1[C@@H](O)[C@@H](O)[C@@H]([C@H](NC(=O)[C@@H]2C[C@@H](CCC)CN2C)[C@H](C)Cl)O[C@@H]1SC,inactive
15,CC(=O)N1CCN(c2ccc(OCc3nn(C)c(C)c3-c3cccc4c(CCCOc5cc(C)c(Cl)c(C)c5)c(C(=O)O)n(Cc5cccnc5)c34)cc2)CC1,23.5 µM (active)
16,Clc1ccc(C2(c3ccc(-c4cn[nH]c4)cc3)CCNCC2)cc1,5.26 µM (active)
17,O=C(c1ccc(C(=O)N2CCC(N3CCCC3)CC2)c(Nc2ccccc2)c1)N1CCC(N2CCCC2)CC1,inactive
18,CN(C)CCN(C)C(=O)c1ccc(NC(=O)Nc2ccc(-c3nc(N4CCOCC4)c4ccn(CC(F)(F)F)c4n3)cc2)cc1,0.105 µM (active)
19,COC1CCC(C(=O)c2ccc3nc4c(cc3c2)CCCO4)CC1 (stereo not given),18.7 µM (active)
20,CCC(c1ccc(O)cc1)C(CC)c1ccc(O)cc1 (stereo not given),inactive
